Results: the supplement of paper PMC10849652
About 8,800 targets were measured; listed, in parts, are those with a hit and a random draw of the rest. About 0.5% of all pairs of compound and target were hits. A number with no mark means an inactive call.

How the values were obtained:
Experiment in all cases: log2 fold change, soluble protein after heating vs DMSO (PISA); higher = thermal stabilisation; K562 lysate, 10 uM; active = over 0.2 and 3.5 SD of the protein, either way, in both replicates (recomputed)
lapatinib = compound: CS(=O)(=O)CCNCc1ccc(-c2ccc3ncnc(Nc4ccc(OCc5cccc(F)c5)c(Cl)c4)c3c2)o1 [lapatinib]
In short: (§1)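 Following dounce homogenisation of K562 pellets in PBS pH 7.4 with 1 mM MgCl2, crude extract at 1 mg/mL protein was incubated for 30 min with 10 μM compound. Aliquots were then heated for 3 min over 48°C-58°C and pooled, NP-40 was added to 0.5% at 4°C, and soluble protein was recovered as the supernatant at 21,000xg for 90 min. Channel-sum-equalised TMTpro 16plex LC-MS/MS quantified this protein. Each value, from duplicates, is a log-two fold change in thermal stability relative to solvent controls.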

pictilisib = compound: CS(=O)(=O)N1CCN(Cc2cc3nc(-c4cccc5[nH]ncc45)nc(N4CCOCC4)c3s2)CC1 [pictilisib]
In short: as §1

crizotinib = compound: C[C@@H](Oc1cc(-c2cnn(C3CCNCC3)c2)cnc1N)c1c(Cl)ccc(F)c1Cl [crizotinib]
In short: as §1

[1] = compound: C[C@H](C1=CC=C(C=C1)C(=O)NC2=C3C=CNC3=NC=C2)N
In short: as §1

duvelisib = compound: C[C@H](Nc1ncnc2nc[nH]c12)c1cc2cccc(Cl)c2c(=O)n1-c1ccccc1 [duvelisib]
In short: as §1

gandotinib = compound: Cc1cc(Nc2cc(CN3CCOCC3)c3nc(C)c(Cc4ccc(Cl)cc4F)n3n2)n[nH]1 [gandotinib]
In short: as §1

tozasertib = compound: Cc1cc(Nc2cc(N3CCN(C)CC3)nc(Sc3ccc(NC(=O)C4CC4)cc3)n2)n[nH]1 [tozasertib]
In short: as §1

doramapimod = compound: Cc1ccc(-n2nc(C(C)(C)C)cc2NC(=O)Nc2ccc(OCCN3CCOCC3)c3ccccc23)cc1 [doramapimod]
In short: as §1

bafetinib = compound: Cc1ccc(NC(=O)c2ccc(CN3CC[C@H](N(C)C)C3)c(C(F)(F)F)c2)cc1Nc1nccc(-c2cncnc2)n1 [bafetinib]
In short: as §1

[2] = compound: Cc1cccc(CC(=O)N2CCc3c2ccc(-c2cn(C)c4ncnc(N)c24)c3F)n1
In short: as §1

nilotinib = compound: Cc1cn(-c2cc(NC(=O)c3ccc(C)c(Nc4nccc(-c5cccnc5)n4)c3)cc(C(F)(F)F)c2)cn1 [nilotinib]
In short: as §1

[3] = compound: Cc1nc(Nc2n[nH]c3c2CN(C(=O)N[C@H](CN(C)C)c2ccccc2)C3(C)C)c2sccc2n1
In short: as §1

dasatinib = compound: Cc1nc(Nc2ncc(C(=O)Nc3c(C)cccc3Cl)s2)cc(N2CCN(CCO)CC2)n1 [dasatinib]
In short: as §1

[4] = compound: Cc1ncc(-c2ccnc(Nc3ccc(S(C)(=O)=O)cc3)n2)n1C(C)C
In short: as §1

[5] = compound: Cn1cc(-c2ccc3c(c2)CCN3C(=O)Cc2cccc(C(F)(F)F)c2)c2c(N)ncnc21
In short: as §1

quisinostat = compound: Cn1cc(CNCC2CCN(c3ncc(C(=O)NO)cn3)CC2)c2ccccc21 [quisinostat]
In short: as §1

tipifarnib = compound: Cn1cncc1[C@@](N)(c1ccc(Cl)cc1)c1ccc2c(c1)c(-c1cccc(Cl)c1)cc(=O)n2C [tipifarnib]
In short: as §1

[6] = compound: NC(=O)Nc1cc(-c2cccc(F)c2)sc1C(=O)N[C@H]1CCCNC1
In short: as §1

[7] = compound: NC(=O)c1cnc(N[C@@H]2CCCC[C@@H]2N)nc1Nc1cccc(-n2nccn2)c1
In short: as §1

[8] = compound: NC1(c2ccc(-c3nc4ccn5c(=O)[nH]nc5c4cc3-c3ccccc3)cc2)CCC1
In short: as §1

Target: ARMC6 (UniProt Q6NXE6)
UniProt Q6NXE6, sequence (Q6NXE6 whole entry, looked up): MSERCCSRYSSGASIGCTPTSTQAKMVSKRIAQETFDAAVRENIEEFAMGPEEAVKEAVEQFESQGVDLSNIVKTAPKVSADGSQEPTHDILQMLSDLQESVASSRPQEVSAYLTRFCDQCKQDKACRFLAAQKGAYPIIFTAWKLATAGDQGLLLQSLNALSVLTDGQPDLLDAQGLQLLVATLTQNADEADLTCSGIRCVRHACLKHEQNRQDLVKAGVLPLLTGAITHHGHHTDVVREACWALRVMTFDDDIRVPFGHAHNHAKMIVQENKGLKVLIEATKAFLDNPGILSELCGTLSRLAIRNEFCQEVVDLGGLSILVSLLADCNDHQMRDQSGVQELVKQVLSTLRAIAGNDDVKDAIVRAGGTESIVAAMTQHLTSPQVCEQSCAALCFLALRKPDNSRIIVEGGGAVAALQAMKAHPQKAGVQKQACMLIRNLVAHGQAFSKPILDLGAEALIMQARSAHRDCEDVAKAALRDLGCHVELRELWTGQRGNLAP
- log2 fold change (lapatinib): 0
- log2 fold change (pictilisib): -0.015
- log2 fold change (crizotinib): -0.022
- log2 fold change [1]: 0.012
- log2 fold change (duvelisib): -0.027
- log2 fold change (gandotinib): -0.067
- log2 fold change (tozasertib): 0.024
- log2 fold change (doramapimod): 0
- log2 fold change (bafetinib): -0.016
- log2 fold change [2]: -0.009
- log2 fold change (nilotinib): -0.001
- log2 fold change [3]: -0.006
- log2 fold change (dasatinib): -0.055
- log2 fold change [4]: -0.017
- log2 fold change [5]: 0.013
- log2 fold change (quisinostat): -0.057
- log2 fold change (tipifarnib): 0
- log2 fold change [6]: 0.094
- log2 fold change [7]: 0.017
- log2 fold change [8]: -0.031

Target: ARHGEF1 (UniProt M0QZR4)
- log2 fold change (lapatinib): 0.006
- log2 fold change (pictilisib): -0.011
- log2 fold change (crizotinib): -0.041
- log2 fold change [1]: -0.038
- log2 fold change (duvelisib): -0.007
- log2 fold change (gandotinib): -0.012
- log2 fold change (tozasertib): 0.029
- log2 fold change (doramapimod): 0.02
- log2 fold change (bafetinib): -0.019
- log2 fold change [2]: 0.106
- log2 fold change (nilotinib): 0.009
- log2 fold change [3]: -0.031
- log2 fold change (dasatinib): -0.058
- log2 fold change [4]: -0.016
- log2 fold change [5]: 0.022
- log2 fold change (quisinostat): -0.02
- log2 fold change (tipifarnib): 0.01
- log2 fold change [6]: 0.015
- log2 fold change [7]: 0.017
- log2 fold change [8]: -0.015

Target: AKT2 (UniProt P31751)
UniProt P31751, sequence (P31751 whole entry, looked up): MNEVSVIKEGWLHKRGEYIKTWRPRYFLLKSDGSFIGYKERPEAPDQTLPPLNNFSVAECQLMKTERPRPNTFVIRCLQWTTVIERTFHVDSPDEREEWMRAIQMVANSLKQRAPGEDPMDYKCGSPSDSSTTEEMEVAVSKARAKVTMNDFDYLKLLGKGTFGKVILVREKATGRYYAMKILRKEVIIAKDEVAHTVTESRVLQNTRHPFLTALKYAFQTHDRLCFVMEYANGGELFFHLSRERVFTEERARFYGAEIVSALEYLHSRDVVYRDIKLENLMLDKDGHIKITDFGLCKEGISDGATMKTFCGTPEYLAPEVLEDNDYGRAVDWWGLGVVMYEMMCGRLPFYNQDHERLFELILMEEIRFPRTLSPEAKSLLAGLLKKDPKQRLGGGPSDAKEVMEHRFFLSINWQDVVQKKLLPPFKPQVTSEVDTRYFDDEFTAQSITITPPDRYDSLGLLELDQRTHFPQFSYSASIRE
- log2 fold change (lapatinib): -0.022
- log2 fold change (pictilisib): 0.005
- log2 fold change (crizotinib): 0.015
- log2 fold change [1]: -0.007
- log2 fold change (duvelisib): -0.005
- log2 fold change (gandotinib): -0.022
- log2 fold change (tozasertib): 0.033
- log2 fold change (doramapimod): -0.015
- log2 fold change (bafetinib): 0.051
- log2 fold change [2]: -0.036
- log2 fold change (nilotinib): -0.013
- log2 fold change [3]: -0.004
- log2 fold change (dasatinib): 0.003
- log2 fold change [4]: -0.008
- log2 fold change [5]: 0.005
- log2 fold change (quisinostat): 0.001
- log2 fold change (tipifarnib): 0.017
- log2 fold change [6]: 0.019
- log2 fold change [7]: -0.015
- log2 fold change [8]: 0.559 (active)

Target: AIP (UniProt O00170)
UniProt O00170, sequence (O00170 whole entry, looked up): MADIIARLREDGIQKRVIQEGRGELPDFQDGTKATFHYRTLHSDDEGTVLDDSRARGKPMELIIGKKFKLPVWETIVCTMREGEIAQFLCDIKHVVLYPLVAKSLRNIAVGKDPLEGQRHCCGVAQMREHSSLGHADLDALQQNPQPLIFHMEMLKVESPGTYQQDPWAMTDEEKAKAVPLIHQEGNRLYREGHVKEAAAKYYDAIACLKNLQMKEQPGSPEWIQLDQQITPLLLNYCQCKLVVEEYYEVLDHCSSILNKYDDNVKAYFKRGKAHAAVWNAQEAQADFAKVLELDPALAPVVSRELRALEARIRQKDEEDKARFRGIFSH
- log2 fold change (lapatinib): -0.004
- log2 fold change (pictilisib): -0.026
- log2 fold change (crizotinib): 0.021
- log2 fold change [1]: 0.41 (active)
- log2 fold change (duvelisib): -0.031
- log2 fold change (gandotinib): -0.019
- log2 fold change (tozasertib): -0.012
- log2 fold change (doramapimod): -0.022
- log2 fold change (bafetinib): 0.055
- log2 fold change [2]: -0.043
- log2 fold change (nilotinib): 0.024
- log2 fold change [3]: -0.001
- log2 fold change (dasatinib): 0.018
- log2 fold change [4]: 0.028
- log2 fold change [5]: 0.008
- log2 fold change (quisinostat): 0.007
- log2 fold change (tipifarnib): 0.027
- log2 fold change [6]: -0.011
- log2 fold change [7]: -0.016
- log2 fold change [8]: 0.024

Target: AKAP11 (UniProt Q9UKA4)
UniProt Q9UKA4, sequence (Q9UKA4 whole entry, looked up): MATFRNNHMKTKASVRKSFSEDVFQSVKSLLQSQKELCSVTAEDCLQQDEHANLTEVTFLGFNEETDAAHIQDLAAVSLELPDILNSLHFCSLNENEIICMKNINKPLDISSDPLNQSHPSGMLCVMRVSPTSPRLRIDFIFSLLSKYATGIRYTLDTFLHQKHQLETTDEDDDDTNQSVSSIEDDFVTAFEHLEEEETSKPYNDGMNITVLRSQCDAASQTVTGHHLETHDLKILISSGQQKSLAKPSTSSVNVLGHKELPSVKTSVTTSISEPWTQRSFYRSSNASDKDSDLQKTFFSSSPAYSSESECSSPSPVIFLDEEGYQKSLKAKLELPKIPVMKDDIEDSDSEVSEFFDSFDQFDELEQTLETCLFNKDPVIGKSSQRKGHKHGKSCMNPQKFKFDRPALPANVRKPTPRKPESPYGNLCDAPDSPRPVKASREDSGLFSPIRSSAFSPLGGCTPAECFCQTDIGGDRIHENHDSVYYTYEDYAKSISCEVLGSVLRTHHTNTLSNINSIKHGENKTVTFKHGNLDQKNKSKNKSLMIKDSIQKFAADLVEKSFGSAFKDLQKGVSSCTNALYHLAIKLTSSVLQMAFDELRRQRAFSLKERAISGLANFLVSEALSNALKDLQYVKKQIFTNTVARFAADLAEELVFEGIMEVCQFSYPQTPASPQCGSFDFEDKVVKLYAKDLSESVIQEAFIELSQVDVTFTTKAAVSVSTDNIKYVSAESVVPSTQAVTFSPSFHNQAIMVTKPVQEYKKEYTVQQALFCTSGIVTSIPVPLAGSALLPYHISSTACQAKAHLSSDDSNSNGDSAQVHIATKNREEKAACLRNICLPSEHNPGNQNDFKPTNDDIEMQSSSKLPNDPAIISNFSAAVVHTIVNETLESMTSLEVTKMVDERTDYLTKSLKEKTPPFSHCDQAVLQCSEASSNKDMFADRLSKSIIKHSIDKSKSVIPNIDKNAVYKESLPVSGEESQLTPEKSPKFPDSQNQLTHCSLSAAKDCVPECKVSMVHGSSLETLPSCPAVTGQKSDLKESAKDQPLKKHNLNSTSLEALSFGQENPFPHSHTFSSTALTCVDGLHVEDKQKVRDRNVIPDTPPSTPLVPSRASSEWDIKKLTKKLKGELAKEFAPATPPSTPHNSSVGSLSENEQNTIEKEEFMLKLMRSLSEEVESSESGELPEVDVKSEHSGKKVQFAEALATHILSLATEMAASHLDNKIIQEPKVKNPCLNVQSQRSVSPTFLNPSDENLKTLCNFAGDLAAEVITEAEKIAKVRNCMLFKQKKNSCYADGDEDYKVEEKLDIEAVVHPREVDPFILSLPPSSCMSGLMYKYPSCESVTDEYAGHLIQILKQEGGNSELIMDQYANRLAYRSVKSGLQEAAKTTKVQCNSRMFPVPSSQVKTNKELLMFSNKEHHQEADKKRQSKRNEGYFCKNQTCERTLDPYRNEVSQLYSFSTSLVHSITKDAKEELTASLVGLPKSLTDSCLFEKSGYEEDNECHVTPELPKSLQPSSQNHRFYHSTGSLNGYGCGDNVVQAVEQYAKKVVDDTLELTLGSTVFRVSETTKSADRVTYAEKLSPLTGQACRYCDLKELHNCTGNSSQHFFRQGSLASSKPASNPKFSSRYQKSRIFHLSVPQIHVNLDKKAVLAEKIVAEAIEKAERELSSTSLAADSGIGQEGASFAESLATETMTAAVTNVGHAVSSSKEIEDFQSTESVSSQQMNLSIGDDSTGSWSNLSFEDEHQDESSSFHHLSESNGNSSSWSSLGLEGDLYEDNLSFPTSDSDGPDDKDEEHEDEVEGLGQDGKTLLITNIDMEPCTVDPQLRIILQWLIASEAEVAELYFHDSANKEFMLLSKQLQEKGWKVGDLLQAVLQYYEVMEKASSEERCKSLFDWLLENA
- log2 fold change (lapatinib): 0.021
- log2 fold change (pictilisib): -0.08
- log2 fold change (crizotinib): 0.025
- log2 fold change [1]: -0.02
- log2 fold change (duvelisib): 0.015
- log2 fold change (gandotinib): -0.176
- log2 fold change (tozasertib): 0.061
- log2 fold change (doramapimod): -0.036
- log2 fold change (bafetinib): -0.084
- log2 fold change [2]: -0.005
- log2 fold change (nilotinib): -0.001
- log2 fold change [3]: -0.06
- log2 fold change (dasatinib): -0.074
- log2 fold change [4]: 0.188
- log2 fold change [5]: 0.092
- log2 fold change (quisinostat): 0.012
- log2 fold change (tipifarnib): 0.022
- log2 fold change [6]: 0.008
- log2 fold change [7]: 0.014
- log2 fold change [8]: -0.05

Target: ANXA2 isoform 2 (UniProt P07355)
UniProt P07355, sequence (P07355 whole entry, looked up): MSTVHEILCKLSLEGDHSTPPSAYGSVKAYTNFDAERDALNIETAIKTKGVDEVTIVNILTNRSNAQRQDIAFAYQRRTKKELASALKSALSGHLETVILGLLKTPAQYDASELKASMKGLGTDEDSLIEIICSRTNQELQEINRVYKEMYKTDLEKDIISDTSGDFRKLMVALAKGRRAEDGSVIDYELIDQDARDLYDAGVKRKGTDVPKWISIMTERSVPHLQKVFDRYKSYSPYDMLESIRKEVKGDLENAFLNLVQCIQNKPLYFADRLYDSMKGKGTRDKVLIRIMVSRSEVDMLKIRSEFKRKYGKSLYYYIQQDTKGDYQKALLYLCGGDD
- log2 fold change (lapatinib): 0.009
- log2 fold change (pictilisib): -0.005
- log2 fold change (crizotinib): 0.029
- log2 fold change [1]: 0.017
- log2 fold change (duvelisib): -0.028
- log2 fold change (gandotinib): 0.008
- log2 fold change (tozasertib): -0.001
- log2 fold change (doramapimod): -0.024
- log2 fold change (bafetinib): 0.065
- log2 fold change [2]: -0.041
- log2 fold change (nilotinib): 0.035
- log2 fold change [3]: -0.016
- log2 fold change (dasatinib): 0.048
- log2 fold change [4]: 0.003
- log2 fold change [5]: -0.017
- log2 fold change (quisinostat): 0.064
- log2 fold change (tipifarnib): 0.016
- log2 fold change [6]: -0.018
- log2 fold change [7]: -0.015
- log2 fold change [8]: 0.022

Target: ADRM1 (UniProt Q16186)
UniProt Q16186, sequence (Q16186 whole entry, looked up): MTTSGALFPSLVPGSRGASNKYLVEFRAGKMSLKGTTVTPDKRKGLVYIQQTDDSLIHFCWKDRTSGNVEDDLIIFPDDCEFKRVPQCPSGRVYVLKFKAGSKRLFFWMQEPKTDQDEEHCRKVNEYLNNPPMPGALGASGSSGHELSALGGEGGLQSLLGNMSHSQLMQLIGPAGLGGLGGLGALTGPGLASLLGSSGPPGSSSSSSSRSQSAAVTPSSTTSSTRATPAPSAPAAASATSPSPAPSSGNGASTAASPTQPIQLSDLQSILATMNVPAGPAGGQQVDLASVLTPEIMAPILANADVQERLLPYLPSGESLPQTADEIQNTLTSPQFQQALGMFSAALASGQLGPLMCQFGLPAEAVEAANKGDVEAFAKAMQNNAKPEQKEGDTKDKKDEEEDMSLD
- log2 fold change (lapatinib): -0.009
- log2 fold change (pictilisib): -0.012
- log2 fold change (crizotinib): -0.05
- log2 fold change [1]: 0.019
- log2 fold change (duvelisib): 0.03
- log2 fold change (gandotinib): -0.014
- log2 fold change (tozasertib): -0.019
- log2 fold change (doramapimod): 0.042
- log2 fold change (bafetinib): 0.006
- log2 fold change [2]: 0.02
- log2 fold change (nilotinib): 0.002
- log2 fold change [3]: -0.006
- log2 fold change (dasatinib): -0.063
- log2 fold change [4]: 0.015
- log2 fold change [5]: -0.003
- log2 fold change (quisinostat): -0.102
- log2 fold change (tipifarnib): -0.017
- log2 fold change [6]: 0.011
- log2 fold change [7]: 0.008
- log2 fold change [8]: -0.003

Target: ACLY (UniProt P53396)
UniProt P53396, sequence (P53396 whole entry, looked up): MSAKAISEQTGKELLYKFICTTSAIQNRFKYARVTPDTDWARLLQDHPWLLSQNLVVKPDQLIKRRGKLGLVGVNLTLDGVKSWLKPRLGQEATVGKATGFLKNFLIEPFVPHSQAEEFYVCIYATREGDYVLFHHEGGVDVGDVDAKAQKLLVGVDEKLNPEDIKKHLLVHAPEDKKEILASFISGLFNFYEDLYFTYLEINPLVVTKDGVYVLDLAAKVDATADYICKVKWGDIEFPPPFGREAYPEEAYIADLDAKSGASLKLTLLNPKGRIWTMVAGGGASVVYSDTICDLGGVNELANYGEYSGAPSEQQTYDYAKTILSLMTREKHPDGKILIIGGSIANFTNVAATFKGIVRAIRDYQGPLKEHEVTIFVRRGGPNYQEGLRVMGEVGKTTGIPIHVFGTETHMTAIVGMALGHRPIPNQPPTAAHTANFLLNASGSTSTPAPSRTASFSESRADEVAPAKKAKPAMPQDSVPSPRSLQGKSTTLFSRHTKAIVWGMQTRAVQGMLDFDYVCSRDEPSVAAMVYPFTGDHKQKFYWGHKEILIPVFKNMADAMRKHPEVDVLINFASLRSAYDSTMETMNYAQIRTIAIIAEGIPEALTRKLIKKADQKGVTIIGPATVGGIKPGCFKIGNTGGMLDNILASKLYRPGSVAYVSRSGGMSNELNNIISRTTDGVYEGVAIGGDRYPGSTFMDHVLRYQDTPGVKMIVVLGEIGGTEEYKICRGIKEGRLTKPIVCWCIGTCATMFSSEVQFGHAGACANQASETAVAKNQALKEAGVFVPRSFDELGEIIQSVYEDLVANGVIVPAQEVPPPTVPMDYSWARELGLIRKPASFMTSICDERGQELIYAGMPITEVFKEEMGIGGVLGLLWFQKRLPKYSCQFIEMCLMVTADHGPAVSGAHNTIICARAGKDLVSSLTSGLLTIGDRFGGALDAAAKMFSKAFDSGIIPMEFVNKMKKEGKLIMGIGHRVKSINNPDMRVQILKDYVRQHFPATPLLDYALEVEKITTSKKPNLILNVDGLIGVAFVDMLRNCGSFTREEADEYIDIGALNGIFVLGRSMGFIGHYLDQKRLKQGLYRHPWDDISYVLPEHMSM
- log2 fold change (lapatinib): -0.011
- log2 fold change (pictilisib): -0.009
- log2 fold change (crizotinib): -0.005
- log2 fold change [1]: -0.025
- log2 fold change (duvelisib): 0.012
- log2 fold change (gandotinib): 0.01
- log2 fold change (tozasertib): 0.003
- log2 fold change (doramapimod): 0.015
- log2 fold change (bafetinib): 0.008
- log2 fold change [2]: 0.013
- log2 fold change (nilotinib): -0.005
- log2 fold change [3]: -0.016
- log2 fold change (dasatinib): -0.026
- log2 fold change [4]: -0.005
- log2 fold change [5]: 0.021
- log2 fold change (quisinostat): 0.002
- log2 fold change (tipifarnib): 0.016
- log2 fold change [6]: -0.004
- log2 fold change [7]: 0.018
- log2 fold change [8]: 0.014
